Test results taken from PubChem BioAssay (NCATS).
For part of these data: Results with a measured potency or affinity are listed apart. Active and inactive are the calls of the source. The rule behind the calls is not given here.

Columns and labels:
[1] = Ebola virus entry assay, green fluorescence channel
[2] = Ebola virus entry assay, blue channel fluorescence
[3] = Ebola virus entry assay, ratio channel
[4] = Ebola virus entry assay, green channel fluorescence
[5] = Ebola virus entry assay, reporter ratio channel; Channel type: primary
[6] = Ebola virus entry assay, blue channel (ratio component)

Measured: efficacy
Throughout, for efficacy: 0% is about no effect.

CCN(CC)CC(=O)OCC(=O)[C@@]1(O)CC[C@H]2[C@@H]3CCC4=CC(=O)CC[C@]4(C)[C@H]3[C@@H](O)C[C@@]21C
inactive: [1] 17.3% | [2] | [3] | [4] | [5] | [6]

O=C1Cc2cc(Cl)ccc2N1
inactive: [1] -20.6% | [2] | [3] | [4] | [5] | [6]

CCN(CC)CC1CCCCN1CC(=O)N1c2ccccc2C(=O)Nc2cccnc21 (stereo not drawn)
inactive: [1] 31.3% | [2] | [3] | [4] | [5] | [6]

CC(C)(C)C(=O)NCCCC(=O)O
inactive: [1] -17.8% | [2] | [3] | [4] | [5] | [6]

O=C(NN1CCCC1)NS(=O)(=O)c1ccc(Cl)cc1
inactive: [1] -14.3% | [2] | [3] | [4] | [5] | [6]

CC(=O)Oc1ccc(C2(c3ccc(OC(C)=O)cc3)Oc3ccccc3NC2=O)cc1
inactive: [1] -26.7% | [2] | [3] | [4] | [5] | [6]

NS(=O)(=O)c1cc2c(cc1Cl)NC(C1CC3C=CC1C3)NS2(=O)=O (stereo not drawn)
inactive: [1] -30.9% | [2] | [3] | [4] | [5] | [6]

CCCCCCCCCCCCCCCCCCOCC(O)CO (stereo not drawn)
inactive: [1] -25.1% | [2] | [3] | [4] | [5] | [6]
